An excerpt weighted towards active compounds, which were near 2.8% of everything screened.
ERa SRC1 inh: blocks coactivator binding to human estrogen receptor alpha. P03372. TR-FRET ER-alpha LBD / SRC-1 peptide, estradiol-bound. inhibition, % at 25.6 µM. 86,000 compounds, 1.7% hits. AID 629; in the data active means inhibition above about 50%;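 further: 0% = receptor plus peptide control and 100% = peptide only without receptor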
Target sequence (P03372 whole entry, looked up, the tested form may be a part): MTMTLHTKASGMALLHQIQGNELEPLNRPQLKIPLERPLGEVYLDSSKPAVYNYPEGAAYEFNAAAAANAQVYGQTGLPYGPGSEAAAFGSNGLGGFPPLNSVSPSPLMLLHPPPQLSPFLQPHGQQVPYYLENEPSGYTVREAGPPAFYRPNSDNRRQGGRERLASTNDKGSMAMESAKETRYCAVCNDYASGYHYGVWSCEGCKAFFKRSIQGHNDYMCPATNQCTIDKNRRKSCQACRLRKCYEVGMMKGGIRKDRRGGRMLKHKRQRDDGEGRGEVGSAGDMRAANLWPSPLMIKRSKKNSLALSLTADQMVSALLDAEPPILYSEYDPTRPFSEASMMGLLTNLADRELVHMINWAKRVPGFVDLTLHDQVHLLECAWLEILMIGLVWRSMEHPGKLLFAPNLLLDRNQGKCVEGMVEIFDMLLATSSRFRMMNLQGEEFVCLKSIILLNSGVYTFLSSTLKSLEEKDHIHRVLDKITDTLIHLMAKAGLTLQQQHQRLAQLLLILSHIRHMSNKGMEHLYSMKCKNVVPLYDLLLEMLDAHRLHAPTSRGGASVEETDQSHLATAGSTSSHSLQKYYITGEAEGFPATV
ERa SRC1 pot: enhances coactivator binding to human estrogen receptor alpha; 86,000 compounds, 1.3% hits; coactivator binding (% of control), % at 25.6 µM; TR-FRET ERalpha-LBD/SRC-Cy5 coactivator binding, 2 h; 100 = basal binding, no effect; P03372; AID 639; in the data active means activity above about 200%;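 further: binding measured in presence of low estradiol as agonist stimulus; 0% = peptide alone without receptor and 100% = receptor with peptide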
EphB4 ephrin blk: blocks human EphB4 binding to ephrin-B2 | EphB4 LBD / TNYL-RAW-Alexa532 peptide, fluorescence polarization | inhibition, % at 7 µM | 97,000 compounds, 0.15% hits | AID 720;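 active means inhibition above the screen-wide mean inhibition plus 3 SD, cut at about 15% in these data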;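 further: 0% = DMSO wells and 100% = excess unlabeled TNYL-RAW peptide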
ERb coact inh: ER-beta (human) coactivator binding inhibition. Q92731. TR-FRET ER-beta LBD / SRC1-Cy5 peptide binding; receptor agonist-loaded with 1 µM estradiol. inhibition, % at 25.6 µM. 86,000 compounds, 1.3% hits. AID 633;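 active means compounds whose percent inhibition of the receptor-coactivator binding signal exceeds about 50% in the single-dose screen, limit read from the data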;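 further: 0% = receptor plus peptide wells without compound and 100% = peptide-only wells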
* hit, by the source's call; / = no result given; [ ] = remark or other dose.

SMILES | ERa SRC1 inh | ERa SRC1 pot | EphB4 ephrin blk | ERb coact inh
CS(=O)(=O)N(CC(=O)N1CCCCC1)c1sc2c(c1C#N)CCCC2 | -6.0 | 103.4 | 9.3 | 2.2
CCOC(=O)CC1=C(C(=O)OCC)C(c2cccs2)C(C#N)=C(N)O1 (stereo not given) | 93.3*[fluorescence artefact?] | 90.6 | 3.9 | -2.0
Cc1ccc(C(C)C)c(OCC(O)CN2CC(C)OC(C)C2)c1 (stereo not given) | -2.0 | 97.0 | 5.2 | 51.5*[fluorescence artefact?]
COc1cc(-c2nnc3sc(-c4cccnc4)nn23)cc(OC)c1OC | -4.5 | 89.9 | / | 2.7
Cc1nn(C)cc1/C=N/NC(=O)C(C)(C)Oc1ccc(Cl)cc1 | / | / | 2.8 | /
COc1ccc(-n2c(SCC(=O)NNC(=O)c3ccccc3C)nnc2-c2ccncc2)cc1 | / | / | 4.5 | /
CCN(CC)C(=O)C(=O)N/N=C/c1ccc(Br)cc1 | / | / | 8.8 | /
O=S(=O)(NCc1csc(-c2ccccc2)n1)c1ccc(Cl)s1 | -8.8 | 93.5 | / | 5.8
O=C1NCCN1CCNS(=O)(=O)c1ccc2ccccc2c1 | 58.3*[fluorescence artefact?] | 122.4 | 1.6 | -8.5
CC(=O)N1CCN(c2ccccc2NC(=O)c2cc(Br)ccc2Cl)CC1 | 2.8 | 64.5 | -4.6 | -0.9
CN1CCN(S(=O)(=O)c2ccc(NC(=O)Cc3cccs3)cc2)CC1 | 39.6 | 71.5 | -6.0 | 44.0
Cc1cc(-c2ccc(N3C(=O)CCC3=O)c(C)c2)ccc1N1C(=O)CCC1=O | -7.2 | 106.5 | 5.1 | 62.6*
CCCc1cc(=O)oc2cc(OCC(=O)Nc3cc(C)on3)ccc12 | 12.5 | 819.8*[fluorescence artefact?] | -3.1 | -2.8
O=C(Cc1cccs1)Nc1nnc(-c2ccncc2)s1 | 44.9 | 53.1 | / | 46.3
Fc1ccc(Sc2cc(Cl)c(-c3ccccc3)nn2)cc1 | / | / | 20.0* | /
Cc1nc2ccc(S(=O)(=O)NCC(=O)NCCN3CCCCCC3)cc2s1 | 57.1*[fluorescence artefact?] | 54.5 | -6.4 | 22.4
Cc1cc(C)c(S(=O)(=O)N2CCC(C(=O)NCc3ccco3)CC2)c(C)c1 | -5.5 | 96.9 | 9.3 | -1.6
CCCOCC1CC2(SC(=Nc3ccc(C)cc3)NC2=O)C(=O)O1 (stereo not given) | -5.7 | 106.2 | -4.2 | 69.1*[fluorescence artefact?]
Cc1cc(=O)oc(C)c1C(=O)NCCCN1CCN(c2ccccc2F)CC1 | -7.7 | 93.6 | -3.5 | -1.4
Cn1ncc2c(=O)n(CC(=O)NC34CC5CC(CC(C5)C3)C4)cnc21 | / | / | -3.0 | /
CCOC(=O)c1c(C)oc2ccc(NS(=O)(=O)c3cccs3)cc12 | 7.3 | 90.6 | 3.4 | 6.5
COc1ccccc1NC(=O)Cn1cnc2c1c(=O)n(C)c(=O)n2C | 3.9 | 112.5 | 2.8 | 4.9
CN(C)CCN1CCc2ccccc21 | 40.4 | 47.6 | 1.6 | 55.0*[fluorescence artefact?]
COCCNC(=O)c1cc(-c2cccs2)on1 | / | / | -0.1 | /
CCOc1ccccc1N1CSC2=C(C#N)C(c3c(OC)ccc4ccccc34)CC(=O)N2C1 (stereo not given) | -1.6 | 375.9* | 3.5 | 17.5
SMILES | ERa SRC1 inh | ERa SRC1 pot | EphB4 ephrin blk | ERb coact inh
COC(=O)C(/C=N/OCc1ccc([N+](=O)[O-])cc1)NC(=O)c1cccc(Cl)c1 (stereo not given) | 24.5 | 395.4*[fluorescence artefact?] | 5.7 | 20.4
COc1ccc(OC)c(NC(=O)c2ccccc2NS(=O)(=O)c2cccc3cccnc23)c1 | / | / | 3.3 | /
COc1cccc(NC(=O)c2ccc(-n3cccn3)nc2)c1 | / | / | 2.3 | /
CCOC(=O)CSc1ccc(S(=O)(=O)N(C)C2CCCCC2)cc1[N+](=O)[O-] | -9.0 | 93.9 | -0.5 | -4.4
Cc1c(Br)c([N+](=O)[O-])nn1C(C)C(=O)Nc1c(C)n(C)n(-c2ccccc2)c1=O (stereo not given) | / | / | -2.5 | /
CCCCCc1nnc(NC(=O)Cc2cccs2)s1 | 94.2*[fluorescence artefact?] | 20.2 | -0.7 | 82.0*
CSCCC(NC(=O)c1ccco1)C(=O)OCC(=O)Nc1sccc1C#N (stereo not given) | 55.9*[fluorescence artefact?] | 43.0 | -4.1 | 53.9*
Cn1c(SCC(=O)NC(=O)NCc2ccco2)nnc1-c1ccccc1 | 59.0*[fluorescence artefact?] | 141.6 | 6.5 | 52.2*[fluorescence artefact?]
Nc1[nH]n(-c2ccccc2)c(=O)c1N=Nc1ccccc1[N+](=O)[O-] | 88.4*[fluorescence artefact?] | 9.0 | -0.3 | 52.0*
CC(C)Cn1c(N)c(C(=O)CSc2nnnn2-c2ccc(Cl)cc2)c(=O)n(C)c1=O | 24.9 | 326.9* | / | -1.5
CCOC(=O)Cc1c(C)nc2c(-c3ccc(Cl)cc3)c[nH]n2c1=O | -6.4 | 118.5 | / | -16.2
CC(NC(=O)CCSc1nc(-c2ccc3c(c2)OCO3)cc(C(F)(F)F)n1)c1ccccc1 (stereo not given) | 90.1* | 57.4 | 1.9 | 46.3
CCOc1ccc(C(=O)NN2C(=O)C3C4C=CC(O4)C3C2=O)cc1 (stereo not given) | / | / | -5.1 | /
COCc1cc(C)nc(SCC(=O)Nc2ccc(C)c(C)c2)c1C#N | -6.8 | 207.8*[fluorescence artefact?] | / | 2.6
Cc1nnc(SCC(=O)Nc2sccc2C#N)n1Cc1ccccc1 | / | / | 2.6 | /
C=CCn1c(C)cc(C(=O)CSc2n[nH]c(N)n2)c1C | 2.6 | 91.2 | 0.2 | -10.8
CCC(Sc1ncnc2sc(C)c(C)c12)C(=O)OC (stereo not given) | 63.2*[fluorescence artefact?] | 41.9 | 2.2 | 60.6*
COC(=O)c1ccccc1NC(=O)c1cc2ncc(Br)cn2n1 | 27.0 | 579.1*[fluorescence artefact?] | -6.1 | 33.1
COc1ccccc1NC(=O)C1=C(C)NC(SCC(=O)c2ccccc2)=C(C#N)C1c1ccco1 (stereo not given) | -8.3 | 277.8*[fluorescence artefact?] | 4.4 | 4.5
CCOc1ccc(N(C(C)=O)c2nc(C)cc(C)c2C#N)cc1 | -5.6 | 121.2 | 0.6 | 0.8
COc1ccc(C(=O)NC(=O)Nc2cc(C)ccn2)cc1 | 16.6 | 210.0* | -4.9 | -20.5
O=c1oc2cc(Cl)ccc2n1CSc1nc2ccccc2s1 | 1.1 | 99.7 | -3.5 | 4.6
CCOc1ccc2nc(SCC(=O)NC(=O)NCc3ccco3)[nH]c2c1 | 38.4 | 74.3 | 6.6 | 56.5*[fluorescence artefact?]
C=CCn1c(SCC(=O)NC2CCCCC2)nnc1C(C)NC(=O)c1cccs1 (stereo not given) | 83.3* | 128.6 | 3.9 | -4.9
CC1CCN(S(=O)(=O)c2cc(Br)cc(C(=O)NC3=NCCS3)c2)CC1 | 0.5 | 82.9 | 16.7* | -2.3
SMILES | ERa SRC1 inh | ERa SRC1 pot | EphB4 ephrin blk | ERb coact inh
O=C(c1ccco1)[C@@H]1[C@@H]2C(=O)N(c3ccc(F)cc3)C(=O)[C@@H]2C2c3ccccc3C=CN21 (stereo not given in full) | 55.3*[fluorescence artefact?] | 79.5 | 10.7 | 36.0
COc1cc([N+](=O)[O-])ccc1N/C=C/C(=O)c1cccs1 | 4.3 | 115.9 | 1.6 | 1.1
COc1ccc(-n2c(=O)c3c4c(sc3n3cnnc23)CC(C)CC4)cc1 (stereo not given) | 3.6 | 101.7 | 25.2* | -8.5
CSc1nc2c(c(-c3ccccc3)c1C#N)CCC2 | -4.7 | 104.2 | -6.1 | -13.4
CN1CCN(c2ccccc2NC(=O)c2cc(Br)ccc2Cl)CC1 | 82.3*[fluorescence artefact?] | 18.1 | -7.7 | 45.4
COC(=O)c1ccc(-c2ccco2)n1Cc1ccccc1Cl | 0.7 | 75.1 | -7.0 | 9.0
CN1CCCC(OC(=O)c2ccc3c(c2)OCCO3)C1 (stereo not given) | 0.0 | 127.2 | -5.7 | 60.3*
Cc1cc(C)c2cc3c(ccn3C3OC[C@H](O)[C@H](O)[C@H]3O)cc2n1 (stereo not given in full) | 18.1 | 82.9 | 1.3 | 51.9*[fluorescence artefact?]
OC1(c2cccc(C(F)(F)F)c2)CCNCC1 | 15.6 | 86.4 | 2.0 | 69.9*[fluorescence artefact?]
COC(=O)c1cn(C(=O)c2cccs2)c2ccccc12 | -2.7 | 82.5 | -2.8 | -2.3
